# Values joined by “and” are separate entries in the source; they are usually repeats but may differ in a detail not shown here. Equal entries are not always repeated. Records with an inconclusive call do not appear. A call without a number means that no potency is given here. Active and inactive are the calls of the source. The call rests on the fitted dose curve; in most records, active means well fitted inhibition curve with a large enough effect; inconclusive means small, poorly fitted or top-dose-only effect; inactive means no such curve, though single readings can be large or run the other way.
# Molecular target: Cytochrome P450 2C9 (Homo sapiens) (UniProt P11712)
# Assay: qHTS Assay for Inhibitors and Substrates of Cytochrome P450 2C9 (AID 883); further: nearly all actives have a fitted effect of over 60% in size
# Details: recombinant CYP2C9, luciferin-H luminescence, 60 min; series mostly up to 57.1 µM
# Method: NIH Molecular Libraries Screening Centers Network [MLSCN] NIH Chemical Genomics Center [NCGC] MLSCN Grant: None NCGC Assay Overview: The P450 gene superfamily is involved in the metabolism and clearance of xenobiotics. This assay used human CYP2C9 to measure the hydroxylation of deoxyluciferin (Luciferin-H; P450 Glo-Buffer) to luciferin. The luciferin is then measured by luminescence after the addition of a luciferase detection reagent. Luciferin-H concentration in the assay was equal to its Michaelis constant KM for CYP2C9. Inhibitors and some substrates limit the production of luciferin, and decrease measured luminescence.
# NCGC Assay Protocol Summary: Two uL of enzyme and substrate mix (final concentrations: 10nM CYP2C9, 100uM Luciferin-H, 25mM KPO4) were dispensed into a white, solid bottom 1536-well microtiter plate. 23nL of compound was transferred by a pin tool. The plate was incubated at 37C for 10 min. Two uL of an NADPH regeneration solution (Promega supplied reagent) was dispensed and the reaction was allowed to continue for 60 min at 37C. Then the reaction was stopped by reconstituted P450 Glo-Buffer. After another 20 min of incubation the plate was read on the ViewLux (Perkin Elmer) at 60 sec exposure and 2x2 binning. This protocol was carried out with Promega-Glo reagents and further information can be found at http://www.promega.com/tbs/tb325/tb325.pdf. Data were normalized to the to AC100 inhibition (57uM sulphaphenazole). Keywords: P450, CYP2C9, Luciferase, MLSMR, MLSCN, NIH Roadmap, qHTS, NCGC
# Potency means the concentration at half of the fitted maximal effect.
# Chain of Cytochrome P450 2C9 (Homo sapiens) (P11712 whole entry, looked up): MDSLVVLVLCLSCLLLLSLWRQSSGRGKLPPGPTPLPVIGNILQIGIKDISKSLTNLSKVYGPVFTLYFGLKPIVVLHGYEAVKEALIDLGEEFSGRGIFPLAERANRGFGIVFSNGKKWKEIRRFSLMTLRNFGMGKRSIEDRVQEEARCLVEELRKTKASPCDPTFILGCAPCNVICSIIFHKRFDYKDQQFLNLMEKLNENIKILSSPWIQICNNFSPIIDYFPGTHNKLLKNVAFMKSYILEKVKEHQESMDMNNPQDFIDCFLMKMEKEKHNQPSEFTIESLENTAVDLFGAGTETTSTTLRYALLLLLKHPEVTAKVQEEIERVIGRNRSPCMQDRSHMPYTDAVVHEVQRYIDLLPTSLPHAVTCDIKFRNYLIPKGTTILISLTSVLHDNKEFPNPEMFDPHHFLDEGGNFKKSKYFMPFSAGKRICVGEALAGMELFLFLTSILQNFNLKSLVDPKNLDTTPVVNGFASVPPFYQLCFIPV
row,SMILES,Potency
1,Clc1ccccc1C(c1ccccc1)(c1ccccc1)n1ccnc1,1 µM (active) and 316 nM (active)
2,N[C@@H](Cc1c[nH]c2ccc(O)cc12)C(=O)O,inactive
3,CN(C)CCCN1c2ccccc2CCc2ccc(Cl)cc21,inactive
4,Clc1ccc2c(c1)C(N1CCNCC1)=Nc1ccccc1O2,inactive
5,Cn1c(=O)c2c(ncn2C)n(C)c1=O,inactive
6,CCC1(c2ccccc2)C(=O)NCNC1=O,inactive
7,CS(=O)(=O)Nc1ccc([N+](=O)[O-])cc1Oc1ccccc1,10 µM (active) and 3.16 µM (active)
8,CCOC(=O)c1ncn2c1CN(C)C(=O)c1cc(F)ccc1-2,inactive
9,O=c1[nH]cc(F)c(=O)[nH]1,inactive
10,COC(=O)Nc1nc2ccc(C(=O)c3cccs3)cc2[nH]1,inactive
11,O=c1c(-c2ccc(O)cc2)coc2cc(O)cc(O)c12,inactive
12,CN1C(C(=O)Nc2ccccn2)=C(O)c2ccccc2S1(=O)=O,3.98 µM (active)
13,COc1cc2nc(N3CCN(C(=O)c4ccco4)CC3)nc(N)c2cc1OC,inactive
14,O=C(Nc1ccc([N+](=O)[O-])cc1Cl)c1cc(Cl)ccc1O,0.631 µM (active)
15,O=C1N(c2ccccc2)c2ccccc2C1(Cc1ccncc1)Cc1ccncc1,3.98 µM (active) and 7.94 µM (active)
16,NC(=O)OCC(COC(N)=O)c1ccccc1,inactive

# Source: PubChem BioAssay (NCATS)
